Source: PubChem (National Center for Advancing Translational Sciences (NCATS))
HP1b binding inh = HTS for Inhibitors of HP1-beta Chromodomain Interactions with Methylated Histone Tails | AID 540317, 2011 | AlphaScreen HP1-beta / biotin-H3K9me3 peptide binding | Potency, µM (titrated, usually from 114 µM), most hits filed as inhibitors | Chromobox protein homolog 1 (Homo sapiens), P83916 | 390,000 tested, 0.56% active; note: nearly all actives have a fitted effect of over 70% in size
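HP1-beta protein (50 nM final) preincubated 30 min at room temperature with biotinylated H3(1-18)K9me3 peptide (50 nM) in PBS pH 7.4, 0.01% Tween-20, then compound added for 30 min. AlphaScreen streptavidin donor/nickel chelate acceptor beads (10 ug/mL final), 30 min dark, luminescence read.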
G9a block = qHTS Assay for Inhibitors of Histone Lysine Methyltransferase G9a. G9a H3K9 monomethylation, AlphaScreen, 2 h. AID 504332, 2011. Potency, µM (titrated, usually from 102 µM), most hits filed as inhibitors. 350,000 tested, 8.8% active. Histone-lysine N-methyltransferase EHMT2 (Homo sapiens), Q96KQ7; note: nearly all actives have a fitted effect of over 75% in size
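AlphaScreen detection with an anti-monomethyl H3K9 antibody quantified product after a 2 h room-temperature reaction containing 500 nM biotinylated H3K9 peptide, 20 µM SAM and 20 nM enzyme, which had been preincubated 15 min with compound.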
BAZ2B inh = qHTS Assay for Inhibitors of BAZ2B; Bromodomain adjacent to zinc finger domain protein 2B (Homo sapiens), Q9UIF8; AlphaScreen BAZ2B-H3K14Ac peptide displacement; Potency, µM (doses to about 114 µM), most hits filed as inhibitors; 360,000 tested, 4.4% active; AID 504333, 2011; note: nearly all actives have a fitted effect of over 60% in size
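Inhibition is scored as reduced AlphaScreen emission. The BAZ2B/b-H3(5-23)K14Ac complex (50 nM each) in PBS pH 7.4, 0.01% Tween-20 meets compound (up to 110 uM) for 30 min at RT before bead addition.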
Sfp inh = qHTS Assay for Inhibitors of Bacillus subtilis Sfp phosphopantetheinyl transferase (PPTase) | 4'-phosphopantetheinyl transferase ffp (Bacillus subtilis), Q9F4F7 | Biochemical Sfp PPTase activity, qHTS | Potency, µM, most hits filed as inhibitors | 310,000 tested, 3.5% active;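 note: the enzyme is Sfp with the accession as filed and its product quenches rhodamine fluorescence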
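With Hepes-Na pH 7.6 buffer containing 10 mM MgCl2, Sfp (15 nM) modified BHQ-2-YbbR (12.5 uM) using rhodamine-CoA (5 uM). Two reads 30 minutes apart at 525/598 nm yielded each well's rate.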
JMJD2A Tudor = qHTS Assay for Inhibitors of JMJD2A-Tudor Domain | Lysine-specific demethylase 4A (Homo sapiens), O75164 | AlphaScreen JMJD2A-Tudor / H3K4me3 peptide binding | Potency, µM (doses to about 114 µM), actives largely listed as inhibitors | 390,000 tested, 4.4% active; note: nearly all actives have a fitted effect of over 50% in size
L3MBTL1 block = qHTS Assay for the Inhibitors of L3MBTL1. AlphaScreen L3MBTL1–H3K9me1 peptide binding. Potency, µM (doses to about 57.1 µM), hits mostly inhibitors. 230,000 tested, 0.66% active. AID 485360, 2010; note: nearly all actives have a fitted effect of over 60% in size
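AlphaScreen proximity signal between nickel-chelate acceptor and streptavidin donor beads (final 10 ug/mL) reports binding of 50 nM L3MBTL1 to 75 nM biotin-H3 K9me1 peptide; complex incubated with compounds 30 min at room temperature; cefsulodin titration as control.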
Hits are given with their value; - = inactive; ? = inconclusive; . = not tested or not shown; [ ] = dose if it differs, or a comment. A selection: hits, their analogues and other compounds. The true share with any hit is near 12%. Calls come from the whole dose curve; as a rule, active = well fitted curve in the direction sought with a large enough effect; inconclusive = small, poorly fitted or top-dose-only effect, or another doubt; inactive = no such curve, though single readings can be large; an effect the other way counts as inactive or inconclusive.

SMILES	HP1b binding inh	G9a block	BAZ2B inh	Sfp inh	JMJD2A Tudor	L3MBTL1 block
CCc1ccc(-c2cc(-c3n[nH]c(=S)n3CC)c3ccccc3n2)cc1	.	?	?	-	.	-
Cc1ccc(/C=C2\C(=N)N3N=C(CC(=O)N4CCCCC4)SC3=NC2=O)cc1	-	-	-	-	-	.
O=C(N=Nc1c(O)n(Cc2ccccc2)c2ccccc12)c1ccncc1	-	.	35µM	-	-	?
CC1=C(C(=O)Nc2ccccc2)C(c2ccco2)NC(=O)N1 (configuration not stated)	-	.	.	.	-	.
CC(=O)N(C)C1=C(O)c2ccccc2C(=O)C1=O	-	79µM	?	-	-	-
O=[N+]([O-])c1ccc(C2=Nc3cc(Cl)ccc3OC2)cc1	-	?	?	-	?	-[11.4 µM]
CNC(=S)N/N=C(\C)c1ccc(-n2ccnc2)cc1	-	?	?	-	-	.
COC(=O)C1=C(C(=O)OC)[C@@H]2N(C)c3ccc(OC)cc3[C@@]23C[C@@H](C(=O)OC)N(S(=O)(=O)c2cccs2)C3=N1	.	.	.	-	.	.
C/C(=N\Nc1cc(C(F)(F)F)ccc1Cl)c1ccncc1	-	40µM	-	-	-	.
CC(=O)c1cccc(NC(=O)c2cc3sc(Cl)cc3n2C)c1	-	-	-	.	-	.
COCCN1C(=O)/C(=C/c2ccc(OCc3ccc(C(=O)O)cc3)c(OC)c2)SC1=Nc1ccccc1	-	50.1µM	56.2µM	-	?	-
COc1cc(C=C(c2nc3ccccc3s2)c2nc3ccccc3s2)ccc1O	?	3.5µM	35µM	-	45µM	-
COc1cc(OC)c(NS(=O)(=O)c2c(C)nc3sc(C)cn3c2=O)cc1Cl	-	-	?	.	-	.
O=C(Nc1nnc(-c2ccco2)o1)c1ccc2ccccc2c1	-	-	-	-	-	-
CCOc1ccc(OCCOCCN2CCc3ccccc3C2)cc1	?	.	56µM	-	2.8µM	-
C/C(=N\NC(=O)c1ccn(C)n1)c1cccc(NC(=O)c2ccncc2)c1	-	-	-	-	10µM	-
CCN(CCO)c1ccc(-n2c(N)c(C(=O)OC)c3nc4ccccc4nc32)cc1	-	35µM	?	-	79µM	-
O=C(CN1CC(=O)Oc2ccccc21)OCC(=O)c1cccc(Br)c1	-	45µM	8.9µM	71µM	40µM	-
Cc1coc2c(C)c3oc(=O)c(CCC(=O)N4CCCCC4)c(C)c3cc12	-	-	-	.	-	.
COCCN(CCOC)c1nc(C)nc2c1nc(-c1ccccc1)n2CCN(C)C	.	.	.	-	.	.
COc1ccc(/C=C2/C(=O)ON=C2c2ccccc2)cc1OC	-	-[0.501 µM]	?	35.5µM	79.4µM	-
Cc1ccc(NCCC(=O)c2cccs2)cc1	-	50.1µM	?	-	50.1µM	-
CCc1ccc(S(=O)(=O)c2nnn3c2nc(Nc2ccc(C)c(Cl)c2)c2sccc23)cc1	-	-	-	.	-	.
CCOc1ccc(C(NC(=O)CC)c2c(O)ccc3ccccc23)cc1 (configuration not stated)	-	?	-	-	-	-
COc1cccc(CN(C)CC(=O)NC(=O)NCc2ccco2)c1	50.1µM	-[12.7 µM]	50.1µM	-	89.1µM	-[11.4 µM]
